For the assay, the target named is Death-associated protein kinase 1 (Homo sapiens) (UniProt P53355). Particulars: at 1 µM.
Death-associated protein kinase 1 (Homo sapiens), sequence (P53355 whole entry, looked up): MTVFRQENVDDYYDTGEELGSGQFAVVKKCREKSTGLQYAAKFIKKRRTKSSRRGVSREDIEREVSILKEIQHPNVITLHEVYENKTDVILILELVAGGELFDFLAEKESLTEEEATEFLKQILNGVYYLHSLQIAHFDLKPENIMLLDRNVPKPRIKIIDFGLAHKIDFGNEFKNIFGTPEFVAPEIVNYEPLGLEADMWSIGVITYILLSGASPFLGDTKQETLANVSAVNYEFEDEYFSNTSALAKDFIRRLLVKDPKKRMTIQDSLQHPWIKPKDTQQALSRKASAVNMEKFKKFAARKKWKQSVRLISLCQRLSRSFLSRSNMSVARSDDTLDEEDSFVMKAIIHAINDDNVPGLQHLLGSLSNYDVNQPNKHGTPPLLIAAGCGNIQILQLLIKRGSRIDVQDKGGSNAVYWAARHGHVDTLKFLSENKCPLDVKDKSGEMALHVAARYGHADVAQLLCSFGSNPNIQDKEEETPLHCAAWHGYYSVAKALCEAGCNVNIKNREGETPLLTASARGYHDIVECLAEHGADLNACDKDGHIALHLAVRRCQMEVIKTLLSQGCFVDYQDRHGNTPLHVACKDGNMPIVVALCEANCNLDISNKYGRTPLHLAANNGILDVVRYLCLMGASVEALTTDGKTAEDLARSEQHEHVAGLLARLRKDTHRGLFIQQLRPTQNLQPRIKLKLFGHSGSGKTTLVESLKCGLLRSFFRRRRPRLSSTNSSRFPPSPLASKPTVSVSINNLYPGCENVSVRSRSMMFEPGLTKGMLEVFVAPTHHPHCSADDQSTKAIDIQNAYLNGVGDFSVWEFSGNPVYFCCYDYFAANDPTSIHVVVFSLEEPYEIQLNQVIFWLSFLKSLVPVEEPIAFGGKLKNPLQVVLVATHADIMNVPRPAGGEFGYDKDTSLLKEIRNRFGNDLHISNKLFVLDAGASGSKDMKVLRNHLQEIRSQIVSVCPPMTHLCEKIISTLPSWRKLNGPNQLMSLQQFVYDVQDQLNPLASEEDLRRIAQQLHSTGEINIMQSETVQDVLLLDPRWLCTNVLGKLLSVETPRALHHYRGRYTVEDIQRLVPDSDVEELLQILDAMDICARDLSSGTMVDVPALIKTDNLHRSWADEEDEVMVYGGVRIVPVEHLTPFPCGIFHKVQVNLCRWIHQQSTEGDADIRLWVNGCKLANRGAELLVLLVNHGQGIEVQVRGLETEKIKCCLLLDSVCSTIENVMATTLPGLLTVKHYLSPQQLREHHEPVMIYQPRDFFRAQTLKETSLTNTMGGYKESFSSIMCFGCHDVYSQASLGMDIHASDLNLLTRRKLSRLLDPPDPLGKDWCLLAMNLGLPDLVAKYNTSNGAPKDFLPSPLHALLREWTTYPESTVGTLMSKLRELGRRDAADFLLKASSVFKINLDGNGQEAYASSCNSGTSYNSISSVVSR
With `Oc1ccc(-c2nc(-c3ccc(F)cc3)c(-c3ccncc3)[nH]2)cc1`, the residual activity is 92%. With `COc1cc2ncnc(Nc3ccc(O)c(Br)c3)c2cc1OC` the figure was 88%. For `COc1ccc(S(=O)(=O)N(CCO)c2ccccc2CN(C)C/C=C/c2ccc(Cl)cc2)cc1` the value was 86%; for `Cn1c2ccccc2c2c3c(c4c5ccccc5n(CCC#N)c4c21)CNC3=O`, 101%. With `COc1ccc(Cl)cc1NC(=O)Nc1cc(C)nc2ccccc12` the figure was 94%; with `O=C(NC(NC(=S)Nc1ccc(F)c([N+](=O)[O-])c1)C(Cl)(Cl)Cl)C(c1ccccc1)c1ccccc1` (stereo not given), 90%. Turning to `CCC(=O)Nc1ccc2ncnc(Nc3cccc(Br)c3)c2c1`, the residual activity worked out at 80%. For `CCOC(=O)c1c(C)[nH]c(/C=C2\C(=O)Nc3ccccc32)c1C` the value was 83%; for `CC#CC(=O)Nc1cc2c(Nc3ccc(F)c(Cl)c3)ncnc2cn1`, 88%; for `Fc1ccc(-c2nc3n(c2-c2ccncc2)CCS3)cc1`, 85%. On to `Cn1nc2c3c(cccc31)C(=O)c1ccccc1-2`, for which the residual activity was 85%.

For the molecule `Nc1ncnc2c1c(-c1ccc(Oc3ccccc3)cc1)cn2C1CCCC1`, the residual activity came out at 91%.

As for `O=C1NC(=O)/C(=C/c2ccc3c(c2)OC(F)(F)O3)S1`, the residual activity came out at 98%. With `O=C(O)/C=C/c1cc(Br)c(Br)c(Br)c1Br` the figure was 86%; with `CO[C@H]1[C@@H](OC)C[C@H](C)[C@@H](OC)C2=CC(=O)C=C(NC(=O)/C(C)=C/C=C/[C@H](OC)[C@@H](OC(N)=O)/C(C)=C/[C@@H]1C)C2=O`, 96%. With `CC(C)[C@H](CO)Nc1nc(Nc2cc(N)cc(Cl)c2)c2ncn(C(C)C)c2n1` the figure was 92%. For `Cc1nc(-c2ccccc2)c(-c2ccncc2)o1` the value was 81%; for `O=C1NC(=O)c2cc(Nc3ccc(F)cc3)c(Nc3ccc(F)cc3)cc21`, 87%; for `O=C(Nc1cccc(Nc2cc(Nc3cccc(C(F)(F)F)c3)ncn2)c1)C1CC1`, 109%. As for `O=[N+]([O-])c1ccc(-c2nc(-c3ccc(F)cc3)c(-c3ccncc3)[nH]2)cc1`, the residual activity turned out to be 74%. In the case of `CCN(CC)CCNC(=O)c1c(C)[nH]c(/C=C2\C(=O)Nc3ccc(Cl)cc32)c1C`, the residual activity was found to be 75%. With `O=C(Nc1cccc(Nc2nccc(Nc3cccc(C(F)(F)F)c3)n2)c1)C1CC1` the figure was 98%; with `CCN1/C(=C/C(C)=O)Sc2ccc(OC)cc21`, 81%.

On to `O=C(O)c1ccc2c3c1cccc3c(=O)n1c3ccccc3nc21`, for which the residual activity was 79%.

Turning to `COc1cccc(-c2cc(=O)c3ccccc3o2)c1N`, the residual activity was found to be 81%. Regarding `CO[C@@H]1[C@H](N(C)C(=O)c2ccccc2)C[C@H]2O[C@]1(C)n1c3ccccc3c3c4c(c5c6ccccc6n2c5c31)C(=O)NC4`, the residual activity worked out at 63%. For `Cn1sc(=O)n(Cc2ccccc2)c1=O` the value was 80%. For `O=C1Nc2ccc(Cl)cc2/C1=C/c1cc(Cl)c(O)c(Cl)c1` the value was 79%; for `COc1cc2ncnc(Nc3cccc(Cl)c3)c2cc1OC`, 104%; for `CC[n+]1c(/C=C/N(C)c2ccccc2)n(-c2ccccc2)c2ccc(-c3nc4ccccc4s3)cc21`, 79%.
